An excerpt weighted towards active compounds, which were near 5.5% of everything screened.
Six1-Eya2 blk: Six1/Eya2 interaction inhibition; AlphaScreen GST-Six1/His-Eya2 binding, biochemical; active compounds read low; activity change, % (test concentration not listed); Q15475+O00167; AID 651725; 360,000 tested, 0.56% active; in the data active = activity change below about -65%; inconclusive = mostly about -30% to -63%; also: % is scaled to controls: 0 for no effect and ±100 for the full control effect
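GST-Six1 + His-Eya2 (5X stock: 250/500 nM); Tris pH 8.0, 300 mM NaCl, 0.05% BSA, 0.02% Tween 20; GSH donor/Ni acceptor beads; 1 h 37 °C dark; AlphaScreen readout.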
MBNL1 CUG block: MBNL1-poly(CUG) RNA binding inhibition | Q9NR56 | TR-FRET MBNL1-His/biotin-(CUG)12 binding, 665/545 ratio | Potency, µM (titrated, usually from 57.5 µM), for the others: at the highest dose activity change, negative = inhibition, usual class: inhibitors | 280,000 tested, 0.036% active; active = well fitted inhibition curve with a large enough effect in the signal ratio, with a control signal flat, not every such curve was filed as active; inconclusive = small, poorly fitted or top-dose-only effect, or effect the other way, or a change in a side signal; inactive = no such curve, though single readings can be large or run the other way; the % refers to the signal ratio; also: potency is read from the fitted curve at half-maximal effect; % is scaled to controls: 0 for no effect and ±100 for the full control effect
Target sequence (Q9NR56 whole entry, looked up): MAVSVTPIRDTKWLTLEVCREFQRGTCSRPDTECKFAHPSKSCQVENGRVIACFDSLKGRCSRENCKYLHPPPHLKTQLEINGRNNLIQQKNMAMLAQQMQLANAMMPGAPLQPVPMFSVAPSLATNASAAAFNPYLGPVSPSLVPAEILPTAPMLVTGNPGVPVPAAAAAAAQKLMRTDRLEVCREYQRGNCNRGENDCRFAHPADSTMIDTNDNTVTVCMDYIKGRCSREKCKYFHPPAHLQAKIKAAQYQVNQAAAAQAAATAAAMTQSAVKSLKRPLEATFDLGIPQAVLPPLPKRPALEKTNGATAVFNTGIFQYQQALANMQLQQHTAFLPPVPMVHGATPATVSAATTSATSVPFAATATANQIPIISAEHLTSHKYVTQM
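TR-FRET readout: Ex 340 nm, 665/545 nm emission ratio, normalized to buffer-only (basal) and MBNL1-(CUG)12 controls. Complex of MBNL1-His with Biotin-(CUG)12, compounds 92 nM–58 uM, incubated 60 min at room temperature.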
VP16 counter: counter-screen for ROR gamma inhibitors: Gal4-VP16 reporter; Drosophila S2 Gal4-VP16 UAS-luciferase, luminescence, 20 h; Potency, µM (top dose mostly 53.6 µM), for inactives: top-dose activity, negative = inhibition, most hits filed as inhibitors; 310,000 tested, 3.5% active; AID 2546;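 also: Gal4-VP16 expression switched on by copper sulfate through the metallothionein promoter; potency is read from the fitted curve at half-maximal effect; % is scaled to controls: 0 for no effect and ±100 for the full control effect; nearly all actives have a fitted effect of over 50% in size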
CtBP-E1A blk: CtBP/E1A binding inhibition. 340,000 tested, 0.49% active. AlphaScreen GST-E1A/His-CtBP binding, 1536-well; active compounds read low. AID 651724. activity change, % (concentration not given with the values); in the data active = activity change below about -65%; inconclusive = mostly about -30% to -63%; also: % is scaled to controls: 0 for no effect and ±100 for the full control effect
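In 5 uL wells, 23 nL compound meets equimolar GST-E1A and His-CtBP (5X stock 125 nM each) for 2 h, 37 °C. Beads (5X, 50 ug/mL) then 1 h, 37 °C, dark.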
CBFb-RUNX1 inh: inhibitors of human CBF-beta and RUNX1 interaction. 230,000 tested, under 10 active. Q01196+Q13951. AID 1477. Potency, µM (series often up to 59.8 µM), for the others: at the top dose activity, negative = inhibition, hits mostly inhibitors. AlphaScreen CBFb-His/RUNX1-biotin binding, biochemical; also: % of control where 0% means no effect
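CBF-beta (His) and RUNX1 (biotin), 30 nM each; 20 min preassociation; + compound, 15 min; + beads 50 ng each (Ni, streptavidin), 90 min; RT; AlphaScreen read.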
RORg inh: blocks mouse ROR gamma transcriptional activity; Drosophila S2 Gal4-RORgamma UAS-luciferase reporter, 20 h; Potency, µM (titrated, usually from 53.6 µM), without a hit: at the highest dose activity change, negative = inhibition, hits mostly inhibitors; 310,000 tested, 5.4% active; AID 2551; also: potency is read from the fitted curve at half-maximal effect; % is scaled to controls: 0 for no effect and ±100 for the full control effect; nearly all actives have a fitted effect of over 60% in size
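Compounds are pin-transferred onto Drosophila Schneider cells expressing a copper-inducible Gal4–ROR gamma transactivation domain fusion. After 1 hr, copper sulfate is added to 700 uM final; luciferase is read 20 hr later.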
* hit, by the source's call; ? = inconclusive; . = no result shown; [ ] = remark or other dose. Unless noted, calls follow the shape of the dose curve; as a rule, active = well fitted curve in the direction sought with a large enough effect; inconclusive = small, poorly fitted or top-dose-only effect, or another doubt; inactive = no such curve, though single readings can be large; an effect the other way counts as inactive or inconclusive.

SMILES | Six1-Eya2 blk | MBNL1 CUG block | VP16 counter | CtBP-E1A blk | CBFb-RUNX1 inh | RORg inh
Cc1nn(-c2cccc(Cl)c2)c(Cl)c1/C=N/NC(=O)c1cccs1 | -3 | 1% | 13µM* | 8 | -8% | ?
Cc1cc(C)cc(NC(=S)N2CCN(c3ncccn3)CC2)c1 | -2 | -9% | ? | . | 0% | 14µM*
Cc1cc(C(=O)Nc2nc3ccc(S(C)(=O)=O)cc3s2)c(C)o1 | 18 | 1% | ? | -11 | 0% | 1.1µM*
COc1cc2c(cc1CNC[C@H]1O[C@@H](n3ccc(N)nc3=O)[C@H](O)[C@@H]1O)OCO2 | -1 | . | . | 3 | . | .
O=C(NCCc1ccc(O)cc1)c1ccc(Cl)cc1 | -1 | -7% | ? | 4 | 0% | 1.6µM*
O=C(Nc1cccnc1)c1cc2c(s1)-c1ccccc1OC2 | 24 | ? | -9% | . | . | 4.5µM*
O=C(Cc1ccc(Cl)cc1)Nc1cccc(S(=O)(=O)N2CCCCC2)c1 | -1 | . | . | 5 | . | .
CCOc1ccccc1NC(=S)NC1CC2CCC1C2 (stereo unspecified) | -12 | -6% | 7.1µM* | . | . | 2.8µM*
O=C(c1ccc([N+](=O)[O-])s1)N1CCN(c2ccccc2)CC1 | -2 | ? | -18% | . | -4% | 25µM*
COC(=O)c1ccccc1NC(=S)NC(=O)c1ccc2ccccc2c1 | -21 | . | ? | -21 | -5% | ?
Cc1ccc(NC(=O)CSC2=NN3CCCC(=O)N=C3S2)cc1Cl | 18 | 0% | 0% | -14 | . | 1%
CC1(CC(=O)Nc2ccccc2)NC(=S)N(c2ccccc2)N1 (stereo unspecified) | -8 | -2% | 1% | 11 | 4% | 7.9µM*
CCCCCCCCCCCCCCCCCC(=O)OC(CC(=O)O)C[N+](C)(C)C (stereo unspecified) | . | . | . | . | 5% | .
NC(=S)N=Nc1c(O)n(CCCl)c2ccc(Cl)cc12 | -12 | ? | 3.5µM* | -5 | 2% | 0.79µM*
O=C(Nc1nc(-c2ccccn2)cs1)C1CC(=O)N(c2ccc3c(c2)OCCO3)C1 (stereo unspecified) | -86* | . | ? | 0 | . | 10µM*
O=[N+]([O-])c1ccc(O)c(/C=N/NC2=NS(=O)(=O)c3ccccc32)c1 | -70* | ? | 1.3µM* | -70* | . | 1.3µM*
CCOc1ccc(CN(C)c2nc(-c3cccnc3)nc3ccccc23)cc1OC | -23 | -10% | -5% | 21 | . | -20%
O=C(Nc1nc2ccccc2n1Cc1ccccc1)c1ccc(COc2ccccc2[N+](=O)[O-])o1 | 0 | -17% | ? | 6 | 10% | ?
CCN(CC)S(=O)(=O)c1ccc(C)c(NC(=S)N2CCN(C/C=C/c3ccccc3)CC2)c1 | -7 | -3% | ? | . | 4% | 13µM*
CC1(C(=O)NS(=O)(=O)C2CC2)CCN(C(=O)c2ccccc2C(F)(F)F)C1 (stereo unspecified) | 6 | . | . | -15 | . | .
CC(=O)c1ccc(NC(=S)Nc2cccc3ccccc23)cc1 | 1 | ? | ? | -6 | . | 14µM*
Cc1ccc(NC(=O)COc2ccccc2C(=O)Nc2ccccc2)cc1Cl | 5 | . | -17% | -13 | 0% | 32%
C#CCCCO/N=C1/[C@H]2O[C@@H]2[C@@H](O)[C@H]2[C@H]1CCn1c(=O)n([C@@H](CC)c3ccccc3)c(=O)n12 | . | . | -6%[10 µM] | . | 6%[13.1 µM] | -3%[10 µM]
c1ccc(-c2ccc(-c3ccccc3)[nH]2)cc1 | -18 | . | . | -21 | . | .
CC1(CC(=O)N/N=C/c2cc(Br)c(O)cc2O)OCCO1 | ? | 2% | -15% | ? | -8% | 10µM*
SMILES | Six1-Eya2 blk | MBNL1 CUG block | VP16 counter | CtBP-E1A blk | CBFb-RUNX1 inh | RORg inh
COc1ccc(C(=O)N2CCC(C(=O)O)CC2)c2ccccc12 | 6 | 5% | 4% | 4 | . | 17%
COCCOc1ccc(C(F)(F)F)cc1NC(=O)COC(=O)c1cc([N+](=O)[O-])ccc1N1CCOCC1 | -12 | ? | 7% | -8 | . | 2%
C=CCC1C=CC(Oc2ccc(OC)cc2)C(COC(=O)c2ccc(Br)cc2)O1 (stereo unspecified) | . | . | -12%[10 µM] | . | 26%[13.1 µM] | 14%[10 µM]
CC(C)CNc1ncnc2[nH]ncc12 | 3 | . | . | 0 | . | .
CCN(CCn1cccn1)C(=O)c1ccc(OC2CCN(C(=O)CCOC)CC2)cc1 | 1 | . | . | -8 | . | .
CC(=O)Nc1ccc(NC2=C(Cl)C(=O)c3ccccc3C2=O)cc1 | 2 | . | -8% | -6 | 27% | ?
O=C(CSc1nc(-c2ccccc2)nc2ccccc12)Nc1nccs1 | -2 | -9% | ? | 4 | -5% | 11µM*
CCC(=O)c1ccc(OC(=O)c2cccs2)cc1 | ? | . | . | -6 | . | .
COc1ccc(CCC(=O)NCC(c2ccco2)N2CCc3ccccc32)cc1 (stereo unspecified) | -20 | . | . | -2 | . | .
CCCc1ccc(Oc2c(-c3ccc(O)c(C)c3O)n[nH]c2C)cc1 | -13 | -14% | ? | -5 | -7% | 18µM*
COc1ccc(-c2cc(-c3c(O)c(OC)c4occc4c3OC)[nH]n2)cc1OC | ? | -10% | 8.9µM* | 11 | -24% | 7.9µM*
Cc1ccc(NC(=O)O/N=C/c2ccc(F)cc2)cc1 | -19 | -2% | -4% | . | . | 7%
N#C/C(=C\c1cn(Cc2ccccc2)c2ccccc12)C(=O)NCc1ccco1 | 14 | -10% | -14% | 7 | -5% | 15%
COCC(=O)N1CCC2(CC1)CN(c1cccc(-c3ccccc3)c1)C2 | . | . | 1% | . | . | 9%
Cc1c(C(=O)Oc2cccc3cccnc23)cccc1[N+](=O)[O-] | -88* | 5% | 3.2µM* | 2 | -17% | 2.8µM*
COc1ccc2oc(C(=O)c3ccccc3)c(N)c2c1 | 8 | 15% | 8% | 3 | 12% | -2%
O=C1CSC(=S)N1/N=C/c1ccc(C(F)(F)F)cc1 | ? | 4% | -1% | -28 | . | ?
O=C(/C=C/c1ccc(S(=O)(=O)N2CCOCC2)cc1)NC(=S)Nc1ccc(Cl)cc1Cl | 0 | 10% | 12% | -8 | 2% | 11µM*
COC(=O)c1ccc2nc(Nc3nc4ccc(F)cc4s3)sc2c1 | 11 | 5% | 3.5µM* | 20 | 12% | 0.14µM*
C/C(=N\NC(=S)NCc1ccccc1)c1ccco1 | -12 | 8% | 7.1µM* | -10 | -30% | 1.8µM*
